Hits are enriched below; roughly 3.6% of the tested compounds scored in any of these assays.
HepG2 tox: counter-screen for TGF-b inhibitors: cytotoxicity in HepG2 cells; HepG2 CAGA-GFP viability, ATP luminescence, 18 h; Potency, µM (highest dose often 46.1 µM), actives largely listed as cytotoxic; hit rate 0.76% among 410,000; AID 588856
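HepG2 CAGA-GFP cells (1000/well, DMEM with 1% FBS) received compound, then TGF-beta at 500 pg/mL final, and were incubated 18 hours at 37 degrees C. Viability was read by CellTiter-Glo luminescence. Media-only wells were set as complete cell-killing and DMSO as no toxicity.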
A549 tox: A549 cytotoxicity, counter-screen for Nrf2 inhibitors; A549 ARE-Fluc cells, CellTiter-Fluor viability, 18-24 h; Potency, µM (doses to about 46 µM), usual class: inhibitors; hit rate 0.16% among 390,000; AID 504648
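A549 ARE-Fluc cells in 5% FBS OPTI-MEM, 5000 cells/well, rested 2 h then exposed to compounds in concentration-response for 18-24 h at 37 °C. Viability by CellTiter-Fluor fluorescence (Ex 405/Em 525) after 30 min; luciferase luminescence (BugLite, 15 min, RT) read afterwards.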
TGFb SMAD3 inh: TGF-b pathway inhibition; HepG2 CAGA-GFP TGF-b/SMAD3 reporter, GFP fluorescence, 18 h; TGF-beta stimulated, 500 pg/mL final; Potency, µM (highest dose often 46.1 µM), most hits filed as inhibitors; hit rate 1.2% among 410,000; AID 588855; also: nearly all actives have a fitted effect of over 65% in size
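HEPG2 CAGA-GFP cells (1000/well, DMEM with 1% FBS) were pre-incubated 2 h at 37 degrees C, given compound by pin tool, then stimulated with TGF-beta at 500 pg/mL final for 18 h before per-cell GFP fluorescence imaging.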
Nrf2 activator: activates Nrf2 signaling; AREc32 ARE-luciferase reporter (MCF7-derived line), luminescence, 24 h; Potency, µM (series often up to 46.1 µM), usual class: activators; hit rate 0.31% among 410,000; AID 624171; also: nearly all actives have a fitted effect of over 65% in size
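Luminescent ARE reporter assay in AREc32_Fluc cells: overnight plating at 37 deg C, 24 hr compound incubation, Steady-Glo added, 30 min RT before reading.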
Nrf2 block: inhibitors of Nrf2 signaling; A549 ARE-Fluc reporter, luciferase luminescence, 18-24 h; Potency, µM (highest dose often 46 µM), usual class: inhibitors; hit rate 2.1% among 360,000; also: nearly all actives have a fitted effect of over 60% in size
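Reporter: ARE-Fluc in A549. Exposure: 18-24 h, 37 °C, 5% CO2, 5% FBS OPTI-MEM. Readouts: fluorescent cytotoxicity (CellTiter-Fluor), then luminescent Nrf2 signal after BugLite.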
A number is an active result; - = inactive; ? = inconclusive; . = no result shown; ! = not confirmed by another sample; [ ] = dose if it differs, or a comment. Calls follow the shape of the dose curve; as a rule, active = well fitted curve in the direction sought with a large enough effect; inconclusive = small, poorly fitted or top-dose-only effect, or another doubt; inactive = no such curve, though single readings can be large; an effect the other way counts as inactive or inconclusive.

SMILES	HepG2 tox	A549 tox	TGFb SMAD3 inh	Nrf2 activator	Nrf2 block
OC(c1ccccc1)c1ccncc1 (centres undefined)	-	-	-	-	-
Cc1oc(-c2ccccc2F)nc1CS(=O)(=O)CC(=O)N1CCN(c2ccc(Cl)cc2)CC1	-	?	?	-	5.8µM
COc1ccccc1N1CCN(C(=O)COc2ccccc2C#N)CC1	-	-	-	-	-
NC(=S)n1[nH]c(-c2ccc([N+](=O)[O-])cc2)c(N=Nc2cccc([N+](=O)[O-])c2)c1=O	-	?	?	-[9.22 µM]	16µM
CCCc1cc(=O)[nH]c(Nc2ccc(C(=O)O)cc2)n1	-	-	-	-	-
CCN(CC)S(=O)(=O)c1cc(NC(=O)C2CC(=O)N(Cc3ccccc3)C2)ccc1Cl (centres undefined)	-	-	?	-	18.4µM
O=C(COC(=O)COc1cccc(Br)c1)NCc1ccc2c(c1)OCO2	-	-	-	-	-
Cc1c(Cl)cccc1NC(=O)Nc1nnc(N(C)C2CCCCC2)s1	-	-	-	-	18.4µM
CCc1ccc2oc(-c3cc(NC(=O)c4cc(OC)c(OC)c(OC)c4)ccc3O)nc2c1	-	-	-	-	-
CC1Sc2ccc(S(=O)(=O)NCCc3ccccc3)cc2NC1=O (centres undefined)	-	-	?	-	-
C#CCSc1nc(-c2ccccc2)cc(-c2ccccc2)c1C#N	-	-	-	-	-
CC(C)=CCc1c2c(c3occ(-c4ccc(O)c(O)c4)c(=O)c3c1O)C=CC(C)(C)O2	8.9µM	?	10µM	-	?
COc1ccc2oc(C(=O)Nc3ccc(S(=O)(=O)N(C)C4CCN(C)CC4)cc3)c(C)c2c1	12.6µM	-	?	-	-
CN(C)CCCNC(=S)Nc1ccc(Oc2ccccc2)cc1	-	-	-	-	-
O=C(N[C@H]1CCC(=O)N(CCSc2ccc(Br)cc2)CC1)OCc1ccccc1	-	-	7.08µM	-	?
O=C(CCC(=O)NNC(=O)COc1ccccc1)NCc1ccccc1	13µM	-	?	-	-
Cc1nc(N)nc(Nc2ccc(C#N)cc2)c1Br	-	-	-	-	-
CC1CCCN(c2nc(NCc3ccco3)nc(N)c2[N+](=O)[O-])C1 (centres undefined)	-	-	-	-[9.22 µM]	18µM
CCCCn1c(-c2ccc(Br)cc2F)nc2c1c(=O)[nH]c(=O)n2CC(C)C	-	?	?	-	21µM
CCOC(=O)c1ccc(NC(=O)CCc2nc(-c3ccccc3)no2)cc1	-	-	-	-	?
Cc1ccc(CSC(Nc2ccc(F)cc2)=C(C#N)C#N)cc1	-	?	7.08µM	-	20.6µM
CSc1nsc(SC)c1C(=O)Nc1ccc(Cl)cc1	-	-	-	?	-
CCO[C@H]1OC(C(=O)N2CCN(Cc3ccccc3)CC2)=C[C@@H](c2ccc(C(F)(F)F)cc2)[C@@H]1CCCO	-	?	?	-	29.1µM
C=CCNc1nc2c(c(=O)n(C)c(=O)n2C)n1CCCCCC	-	-	-	-	4.1µM
O=C(OCC(=O)N1CCC(Cc2ccccc2)CC1)c1cc(Cl)ccc1O	-	-	-	-	-
SMILES	HepG2 tox	A549 tox	TGFb SMAD3 inh	Nrf2 activator	Nrf2 block
COc1ccc(S(=O)(=O)c2cnc3ccccc3n2)cc1	-	-	-	17.8µM	-
CNC(=S)N1CCN(c2nc(-c3ccc(Cl)cc3)cs2)CC1	-	-	?	-	18µM
CCc1cc2c(=O)[nH]c(CC(N)=O)nc2s1	-	-	-	-	-
COc1ccc(/C=N/NC(=O)CC#N)cc1Oc1nc(Cl)ncc1F	-	-	-	-	-
Cc1cc(C)cc(OCc2nnc(SCC(=O)OC(C)C)o2)c1	-	-	-	-	-
COCCNCCCOc1ccc(C(C)(C)c2ccccc2)cc1	-	-	-	-	-
Cc1cc(Nc2cccc(Cl)c2)c2ccccc2n1	-	?	-	-	21µM
Cc1cc(N2C3CCC2CC(O)(c2ccc(F)cc2)C3)nc(-c2ccccc2)n1 (centres undefined)	-	?	?	-	23µM
Cc1ccc(C)c(Sc2ccc(NC(=O)CCN3C(=O)NC4(CCCC4)C3=O)cc2)c1	16µM	-	?	-	?
Oc1ccc(/C=N\Nc2nncc(-c3ccccc3)n2)cc1	-	-	?	7.1µM	?
CN(CCC#N)C(=O)COC(=O)c1nn(-c2ccccc2)c(=O)c2ccccc12	-	-	-	-	-
CC(=O)n1c(=O)c2ccccc2c(=O)n1-c1ccccc1	-	-	-	-	-
Cc1ccc(Nc2nc3ccccc3o2)cc1F	-	-	-	?	?
Cc1ccc(-n2c(C)cc(=O)cc2C)c(C)c1	-	-	-	-	-
COc1ccc(C2=C(Nc3ccc(C)c(C)c3)c3ccccc3C2=O)cc1	-	-	-	-	-
Cn1c(=O)n(C)c2cc([N+](=O)[O-])c(N3CCN(S(=O)(=O)c4ccc5ccccc5c4)CC3)cc21	-	-	?	-	5.8µM
CCCCCc1cc(=O)oc2c(C(CCN3CCCCC3)c3ccc4c(c3)OCO4)c(OC)cc(OC)c12 (centres undefined)	-	-	17.8µM	-	-
CCN(CCCNC(=O)c1cc2cc3ccc(C)cc3nc2s1)c1ccccc1	-	-	6.3µM	-	-
CNC(=O)c1ccc(CN(C)C(=O)/C=C/c2ccc(S(=O)(=O)N3CCCCCC3)cc2)cc1	7.1µM	.	-	-	.
Cc1ccc(S(=O)(=O)N(CC(=O)N(C)C)c2cccc([N+](=O)[O-])c2)cc1	-	-	-	-	-
OC(c1ccc(Cl)cc1)c1ncc(-c2cccc(C(F)(F)F)c2)[nH]1 (centres undefined)	10µM	.	?	-	.
CCN(CC(=O)NC(=O)NCc1ccco1)Cc1nc2ccccc2c(=O)[nH]1	-	-	-	-	?
